# According to PubChem BioAssay (EPA / NIEHS):
# Records with an inconclusive call do not appear. Calls of active or inactive are those of the source. Rule for the calls: active = hit-call score of the fitted dose curve at least 0.9, where 1 is the maximum; inconclusive = response in the unintended direction; inactive = score below 0.9.
# Test: ACEA_ER_80hr: ACEA Biosciences xCELLigence Real-Time Cell Analysis on Estrogen Receptor Agonism for Proliferation (AID 2282667)
# Conditions: T47D proliferation, impedance (xCELLigence), 80 h
# Summary of the method: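 T-47D cells monitored by electrical impedance (xCELLigence) with compound present throughout; 80 h timepoint, positive-direction fitting versus DMSO. Eight-point 1:4 dilutions from 100 uM final, duplicate plates.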
SMILES,outcome,AC50
CC(=O)C1C(=O)C=C(C)OC1=O (configuration not stated),inactive,
CCCCOC(=O)C(C)OC(=O)CCC (configuration not stated),inactive,
O=C1Cc2ccccc2C1,inactive,
Cc1ccccc1S,inactive,
Cc1cc(N)n(-c2ccccc2)n1,inactive,
C=C(C)C(=O)OCCC(F)(F)C(F)(F)C(F)(F)C(F)(F)C(F)(F)C(F)(F)C(F)(F)C(F)(F)F,inactive,
CCCCCCCCCCO[C@@H]1O[C@H](CO)[C@@H](O)[C@H](O)[C@H]1O,inactive,
CCOC(=O)C(=O)OCC,inactive,
Cc1cccc(C)c1,inactive,
CCC(C)(C)C1CCC(=O)CC1,inactive,
CC1=CC(C)C(C=O)C(C)C1 (configuration not stated) (tested in a mixture with another compound),inactive,
CC(C)N1C(=O)c2ccccc2C1=O,inactive,
Cc1ccc(C(C)(C)O)cc1,inactive,
CCCOC(=O)CC,inactive,
C=CC(C)(CCC=C(C)C)OC(=O)CC (configuration not stated),inactive,
CC/C=C\CCCCCCCCCCOC(C)=O,inactive,
CCCCCCCOC(C)=O,inactive,
CCCCCc1cccc(=O)o1,inactive,
CC1(C)CC(N)CC(C)(CN)C1 (configuration not stated),inactive,

SMILES,outcome,AC50
O=C(C=Cc1ccccc1)OCCCc1ccccc1,inactive,
CCCCCCOC(C)=O,inactive,
CC(CCO)CC(C)(C)C (configuration not stated),inactive,
C=CC(O)CCCCC (configuration not stated),inactive,
CC(C)N(c1ccccc1)C(C)C,inactive,
CC(C)=CC(=O)O,,3.27 µM (active)
CCCCOCCOC(=O)c1ccccc1C(=O)OCCOCCCC,inactive,
N=C1N=C(N)c2ccccc21,inactive,
CN(C)c1ccc(C=O)cc1,inactive,
COC(=O)c1cccc(C(=O)OC)c1,inactive,
CCCCCCCCCCCCS,inactive,
CC1=CCC(C(C)(C)O)CC1 (configuration not stated),inactive,
CC(C)=CCCC(C)=CC(=O)O,inactive,
CCOc1ccc(NC(C)=O)cc1,inactive,
CCCCCCCC(=O)N(C)C,inactive,
NC(=O)c1cccnc1,inactive,
CC(C)(C)c1cccc(O)c1,inactive,
CCCCOCCOCCO,inactive,
